Screening results as filed in PubChem.
In the library only some 6.5% were active in any assay of this set; here they are far more common.
MARV entry inh – qHTS for inhibitors of binding or entry into cells for Marburg Virus | hit rate 1.8% among 300,000 | Potency, µM (top dose mostly 37.8 µM), inactives show at the highest dose activity change, negative = inhibition, hits mostly inhibitors | Marburg virus pseudotyped entry inhibition, cell reporter; calls by dose curve; tested in HEK293 cells; further: potency means the concentration at half of the fitted maximal effect
Vaccinia mCherry – qHTS for Stage-Specific Inhibitors of Vaccinia Orthopoxvirus: mCherry Reporter Primary qHTS. hit rate 0.63% among 310,000. Vaccinia virus mCherry reporter infection, fluorescence. Potency, µM (highest dose often 36.5 µM), without a hit: at the top dose activity change, negative = inhibition, usual class: inhibitors; calls by dose curve; tested in A549 cells; further: potency means the concentration at half of the fitted maximal effect; nearly all actives have a fitted effect of over 35% in size
HCMV inh – qHTS Assay for inhibitors of the human cytomegalovirus (HCMV) | HFF cells, HCMV-luciferase reporter, 72 h; stronger effect = lower value | activity change, negative = inhibition, % at 57.5 µM | hit rate 4.5% among 410,000; in the data active means activity change below about -60%; inconclusive means no clear call, values can overlap the other calls; inactive means above about -39%
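Inhibition of viral replication was scored as loss of reporter luminescence in HFFs infected with HCMV-luciferase (MOI 1 PFU/cell) for 72 h; compounds tested at 2 doses, normalized to buffer and Salinomycin controls.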
Lassa entry inh – qHTS for Inhibitors of binding or entry into cells for Lassa Virus. AID 540256, 2011. Lassa virus pseudotype entry inhibition, cell reporter. hit rate 1.2% among 300,000. Potency, µM (top dose mostly 37.9 µM), for the others: at the highest dose activity change, negative = inhibition, most hits filed as inhibitors; calls by dose curve; tested in HEK293 cells; further: potency means the concentration at half of the fitted maximal effect; nearly all actives have a fitted effect of over 50% in size
FMDV antiviral – High Throughput Screening for Foot and Mouth Disease Virus Antivirals | Potency, µM (doses to about 57.9 µM), for the others: at the top dose activity change, negative = inhibition, actives largely listed as inhibitors | hit rate 1.2% among 410,000 | FMDV antiviral cell-based qHTS | AID 1159524, 2015; calls by dose curve; tested in HEK293T cells; further: read-out not given here; potency means the concentration at half of the fitted maximal effect; nearly all actives have a fitted effect of over 45% in size
Vaccinia Venus – qHTS for Stage-Specific Inhibitors of Vaccinia Orthopoxvirus: Venus Reporter Primary qHTS; hit rate 0.46% among 330,000; Potency, µM (top dose mostly 36.5 µM), inactives show top-dose activity change, negative = inhibition, hits mostly inhibitors; AID 720580, 2013; Vaccinia virus Venus reporter expression, fluorescence; calls by dose curve; tested in A549 cells; further: potency means the concentration at half of the fitted maximal effect; nearly all actives have a fitted effect of over 30% in size
An asterisk follows results filed as active; i = inactive; ? = inconclusive; . = no result given; + = active, no number; [ ] = remark or other dose. On the % scale 0 is the no-effect control and ±100 the full control effect.

SMILES	MARV entry inh	Vaccinia mCherry	HCMV inh	Lassa entry inh	FMDV antiviral	Vaccinia Venus
COc1cc(C2c3cc4c(cc3CC3COC(=O)N32)OCO4)cc(OC)c1OC (stereo not drawn)	?	?	-88*	?	-8%	?
COc1ccc(N2CCN(C(=O)CSc3nc4nc(C)cc(C)n4n3)CC2)cc1	21%	-12%	-29	6%	-13%	-8%
CCCc1nc2c(C)ccc(C)c2c(N)c1CC	9.2µM*	.	-2	-24%	-21%	.
C/C(=N\NC(=O)c1ccc(Cl)c(Cl)c1)c1ccc(Br)s1	?	-20%	-83*	?	-12%	-13%
NC(=O)C1CN(C(=O)c2nn(Cc3ccccc3)c(=O)c3ccccc23)c2ccccc2O1 (stereo not drawn)	?	-13%	-17	?	-13%	?
C[n+]1c2n(c3ccccc31)N=C(c1ccccc1)CS2	?	-6%	-92*	?	?	-19%
Cc1ccc2sc(N(CCCN(C)C)C(=O)c3ccc(S(=O)(=O)N(C)C4CCCCC4)cc3)nc2c1C	?	?	-35	13µM*	-4%	?
N=c1c2c(-c3ccccc3)c(-c3ccccc3)n(Cc3ccco3)c2ncn1CCO	?	-27%	-5	?	?	?
CCOc1ccc(C(c2c(NC(=O)c3ccccc3)sc(C)c2C)N2CCN(C)CC2)cc1 (stereo not drawn)	?	-12%	-2	?	-1%	?
NNC(=O)CCN(Cc1ccco1)S(=O)(=O)c1ccc(Cl)cc1	.	.	-67*	.	-15%	.
Cc1oc2ccc(O)c(CN3CCCCCC3)c2c1C(=O)Nc1cccc(Cl)c1C	?	?	-100*	?	?	-22%
CCCCCCCC(=O)N[C@H]1CC[C@@]23CCCN2C(=O)CCC[C@H]3[C@H]1Cc1ccccc1	.	.	1	.	.	.
CCCCn1c(SCC(=O)Nc2cc(C(F)(F)F)cc(C(F)(F)F)c2)nnc1C(CC)N(C)C (stereo not drawn)	?	-19%	-88*	?	?	?
COc1ccc2ccccc2c1CN1CCc2nnc(CNC(=O)c3cccc(F)c3)n2CC1	.	i	.	.	-5%	0%
Cc1nc(-n2[nH]c3c(c2=O)CCCC3)[nH]c(=O)c1Cc1ccccc1	?	.	-103*	?	?	.
O=C(COc1ccc2ccccc2c1)N1c2ccccc2Sc2ccccc21	?	.	16	?	-22%	.
COc1c(O)cc2c(=O)oc3c(OC)c(O)cc4c(=O)oc1c2c34	.	.	.	.	-8%	.
Cc1noc(C)c1NC(=O)Nc1ccc2c(c1)C(=O)N([C@H](C)CO)C[C@H](C)[C@@H](CN(C)C(=O)NC(C)C)O2	.	-9%	-12	.	-15%	-4%
COc1ccc2c(c1)C(=O)[C@@H](O)[C@H](c1ccc(OC)c(Br)c1)O2	5%	4µM*	.	?	21%	?
CNc1nc(-c2ccccc2)c(-c2ccccc2)s1	.	i	.	.	.	-8%
Cc1ccccc1NC(=O)N1CCCN(c2ccc(C#N)cn2)CC1	-2%	-10%	49	3%	-19%	-3%
Cc1cccc(NS(=O)(=O)Cc2ccccc2)c1C	7%	-5%	-19	16%	14%	-18%
O=C(Nc1ccc(Oc2cccnc2)cc1)C1CCN(Cc2cccc(Cl)c2)CC1	.	.	-79*	.	-12%	.
Cc1ccc(-c2nc(NC(=O)c3nn(C)cc3[N+](=O)[O-])sc2C)cc1C	?	10µM*	-107*	4µM*	13µM*	13µM*
O=C(CCCCn1c(=O)[nH]c2ccsc2c1=O)N1CCN(c2cccc(Cl)c2)CC1	-20%[46.1 µM]	?	-69*	?	?	-19%
SMILES	MARV entry inh	Vaccinia mCherry	HCMV inh	Lassa entry inh	FMDV antiviral	Vaccinia Venus
Cc1ccc(NC(C)C(=O)N/N=C/c2ccc([N+](=O)[O-])s2)cc1 (stereo not drawn)	?	?	-70*	?	-4%	?
CSc1ccc(CN2CCC(CO)(Cc3ccc(Cl)cc3)CC2)cc1	?	-6%	-39	13µM*	?	14%
O=C(COc1ccccc1C(=O)Nc1ccccc1)Nc1ccccc1Br	.	-5%	.	.	.	-9%
COc1cc(SC)ccc1C(=O)Nc1ncc(C)s1	1.5µM*	.	-82*	?	10µM*	.
O=C(c1ccc(OC2CCN(CCc3ccccc3)CC2)cc1)N1CCCC1	?	i	-63*	-24%	16%	-14%
C=CCc1ccc(OCC(O)CN2CCN(c3ccccc3)CC2)c(OC)c1 (stereo not drawn)	.	.	-62*	.	1%	.
CNS(=O)(=O)c1cc(-c2nnc(Nc3cc(C)ccc3C)c3ccccc23)ccc1C	.	-22%	-78*	?	9%	-14%
CC(/C=N/NC(=O)c1ccc(Br)cc1)=C\c1ccccc1	?	-8%	-63*	0%	.	-24%
CNc1cc(OC)c(C(=O)N[C@H]2CCN(Cc3ccccc3)[C@H]2C)cc1Cl	.	.	.	.	-17%	.
CCCc1cc(=O)oc2cc(C)cc(OCC(=O)Nc3cccnc3)c12	.	.	+	.	-15%	.
C[C@H](NC(=O)N1CCn2c1nc1ccccc12)C(=O)NC1CC1	.	.	0	.	-12%	.
O=C(CCSCCc1ccccn1)Nc1ccc(Cl)cc1	.	-10%	6	-25%[46.1 µM]	-16%	-10%
Cc1ccc(C(=O)CCS(=O)(=O)c2ccc(Br)cc2)cc1	15%[46.1 µM]	-8%	32	?	11%	-8%
CN1CCN(c2nc(-c3ccoc3)nc3ccccc23)CC1	.	.	.	.	-21%	.
CCN(CC(=O)Nc1c(F)cccc1F)C(=O)c1ccc2c(c1)C(=O)N(c1ccccc1C)C2=O	.	i	-26	.	-19%	-14%
COCCNc1c(-c2cc3ccc(C)c(C)c3[nH]c2=O)nc2ccccn12	?	?	137	5µM*	16%	-13%
COc1ccc(/C=N/Nc2nccnc2Cl)c(OC)c1	21%[46.1 µM]	-5%	-10	?	19%	-1%
Cc1ccnc(NC(=O)c2cccc(S(=O)(=O)N3CCCC3)c2)c1	.	.	33	.	42%	.
COc1cc(NC(=O)c2ccccc2)c(OC)cc1NC(=O)CN1CCN(c2ccccn2)CC1	?	.	0	?	?	-2%
